Records with an inconclusive call do not appear. The source made the active and inactive calls. Unless noted, calls come from the whole dose curve.
Experiments:
[1] = qHTS assay to identify small molecule agonists of the peroxisome proliferator-activated receptor delta (PPARd) signaling pathway - cell viability counter screen (AID 743211; active = well fitted curve in the direction sought with a large enough effect in the repeat runs; an effect the other way counts as inactive or inconclusive; note: nearly all actives have a fitted effect of over 55% in size)
Procedure, shortened: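 PPARd-bla HEK293H cells (UAS-beta-lactamase reporter) were treated with compounds for 17 h at 37 C. Viability was then read in the same wells by CellTiter-Glo luminescence after 30 min at room temperature.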

[2] = target: Peroxisome proliferator-activated receptor delta (Homo sapiens) (UniProt Q03181); experiment: qHTS assay to identify small molecule agonists of the peroxisome proliferator-activated receptor delta (PPARd) signaling pathway (AID 743212)
Peroxisome proliferator-activated receptor delta (Homo sapiens), sequence (Q03181 whole entry, looked up): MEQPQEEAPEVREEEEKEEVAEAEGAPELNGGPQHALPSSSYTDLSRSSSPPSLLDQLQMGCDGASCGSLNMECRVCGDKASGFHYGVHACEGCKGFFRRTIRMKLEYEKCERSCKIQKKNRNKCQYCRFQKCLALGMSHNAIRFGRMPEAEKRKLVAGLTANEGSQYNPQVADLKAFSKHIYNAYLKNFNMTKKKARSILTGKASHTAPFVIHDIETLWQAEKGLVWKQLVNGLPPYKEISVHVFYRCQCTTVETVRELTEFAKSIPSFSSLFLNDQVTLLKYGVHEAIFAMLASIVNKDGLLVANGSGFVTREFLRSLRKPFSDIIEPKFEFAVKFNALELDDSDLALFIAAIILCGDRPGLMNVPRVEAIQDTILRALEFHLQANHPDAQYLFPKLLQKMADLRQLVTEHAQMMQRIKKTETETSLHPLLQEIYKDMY
Procedure, shortened: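 Read-out: beta-lactamase FRET fluorescence after 2 h room-temperature incubation with LiveBLAzer B/G substrate. Cells were HEK293H carrying a UAS-bla reporter for PPARd, treated at 37 C with DMSO-dissolved compounds.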

[3] = qHTS assay to identify small molecule agonists of the farnesoid-X-receptor (FXR) signaling pathway - cell viability counter screen (AID 743218; active = well fitted curve in the direction sought with a large enough effect in the repeat runs; an effect the other way counts as inactive or inconclusive; note: nearly all actives have a fitted effect of over 45% in size)
Procedure, shortened: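 Luminescence from CellTiter-Glo, read after 30 min at RT, reports viability of GeneBLAzer FXR-UAS-bla HEK 293T cells treated 16 h with compounds in the wells used for the beta-lactamase reporter.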

[4] = qHTS assay to identify small molecule antagonists of the farnesoid-X-receptor (FXR) signaling pathway - cell viability counter screen (AID 743221; active = well fitted cell-killing curve with a large enough effect in the repeat runs, not every such curve was filed as active; note: nearly all actives have a fitted effect of over 50% in size)
Procedure, shortened: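 FXR-UAS-bla HEK 293T cells were treated with test compounds plus chenodeoxycholic acid (50 uM final) for 16 h at 37 C. Cell viability in the same wells was then read as CellTiter-Glo luminescence after 30 min at room temperature.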

[5] = target: Vitamin D3 receptor (Homo sapiens) (UniProt P11473); experiment: qHTS assay to identify small molecule agonists of the vitamin D receptor (VDR) signaling pathway (AID 743222)
Vitamin D3 receptor (Homo sapiens), sequence (P11473 whole entry, looked up): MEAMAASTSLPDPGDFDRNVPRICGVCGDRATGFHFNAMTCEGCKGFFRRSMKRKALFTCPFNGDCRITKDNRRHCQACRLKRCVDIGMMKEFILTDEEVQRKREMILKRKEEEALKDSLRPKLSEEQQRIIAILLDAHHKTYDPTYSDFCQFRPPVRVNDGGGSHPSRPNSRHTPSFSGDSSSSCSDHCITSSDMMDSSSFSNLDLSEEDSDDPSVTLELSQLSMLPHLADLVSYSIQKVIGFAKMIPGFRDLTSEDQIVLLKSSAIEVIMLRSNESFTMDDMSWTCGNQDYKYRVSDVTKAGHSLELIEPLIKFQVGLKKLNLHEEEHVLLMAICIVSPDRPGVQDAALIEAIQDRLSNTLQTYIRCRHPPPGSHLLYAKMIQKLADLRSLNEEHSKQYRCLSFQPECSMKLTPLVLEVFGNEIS
Procedure, shortened: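 Beta-lactamase reporter readout (LiveBLAzer B/G FRET, 2 h RT) in VDR-bla cells after 16 h compound treatment at 37C, 5% CO2; cells pre-incubated 4 h before pin transfer of DMSO solutions.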

[6] = qHTS assay to identify small molecule agonists of the vitamin D receptor (VDR) signaling pathway - cell viability counter screen (AID 743224; active = well fitted curve in the direction sought with a large enough effect in the repeat runs; an effect the other way counts as inactive or inconclusive; note: series mostly up to about 63 µM; nearly all actives have a fitted effect of over 50% in size)
Procedure, shortened: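 Cytotoxicity counter screen: VDR-bla cells, 16 h compound exposure at 37C, 5% CO2; CellTiter-Glo luminescence, 30 min RT, same wells as bla read.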

[7] = qHTS assay to identify small molecule antagonists of the vitamin D receptor (VDR) signaling pathway - cell viability counter screen (AID 743225; active = well fitted curve in the direction sought with a large enough effect in the repeat runs; an effect the other way counts as inactive or inconclusive; note: nearly all actives have a fitted effect of over 50% in size)
Procedure, shortened: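 VDR-bla HEK 293T cells, 4 h pre-incubation at 37C, then compound plus 1-alpha,25-dihydroxyvitamin D3 (3 nM final) for 16 h. After the beta-lactamase FRET read, CellTiter-Glo was added to the same wells; luminescence after 30 min at room temperature.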

[8] = qHTS assay to identify small molecule agonists of the NFkB signaling pathway - cell viability counter screen (AID 1159515); note: series mostly up to about 61 µM; nearly all actives have a fitted effect of over 55% in size
Procedure, shortened: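 ME-180 NFkB-bla cells, 2,000/well; overnight attach; compound 5 hr, 37 C/5% CO2; LiveBLAzer substrate 1.5 hr RT; then CellTiter-Glo in same wells, 30 min RT, luminescence read.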

[9] = qHTS assay to identify small molecule agonists of the endoplasmic reticulum stress response signaling pathway (AID 1159516; active = well fitted activation curve with a large enough effect in the signal ratio in the repeat runs, not every such curve was filed as active; the % refers to the signal ratio)
Procedure, shortened: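 HeLa ESRE-bla reporter line; cpd 5 h, 37 C/5% CO2; LiveBLAzer B/G FRET substrate 2 h RT; ex 405, em 460/530 nm.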

[10] = qHTS assay to identify small molecule agonists of the endoplasmic reticulum stress response signaling pathway - cell viability counter screen (AID 1159517);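 note: HeLa cells carrying an ER stress response element beta-lactamase reporter; series mostly up to about 61 µM; nearly all actives have a fitted effect of over 50% in size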
Procedure, shortened: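 Steps: seed 1,500 ESRE-bla HeLa cells per well; incubate overnight at 37 C, 5% CO2; add compounds in DMSO for 5 hr; run FRET substrate 2 hr RT; add CellTiter-Glo, wait 30 min, read luminescence.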

[11] = qHTS assay to identify small molecule antagonists of the retinoid-related orphan receptor gamma (ROR-gamma) signaling pathway - cell viability counter screen (AID 1159520; active = well fitted curve in the direction sought with a large enough effect in the repeat runs; an effect the other way counts as inactive or inconclusive; note: nearly all actives have a fitted effect of over 50% in size)
Procedure, shortened: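 Tet-on ROR gamma CHO cells were given compounds for 2 hr, then doxycycline hyclate at 1 uM final, and incubated 16 hr at 37 C. Viability was measured as ATP content by CellTiter-Glo luminescence.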

[12] = target: Nuclear receptor ROR-gamma (Homo sapiens) (UniProt P51449); experiment: qHTS assay to identify small molecule antagonists of the retinoid-related orphan receptor gamma (ROR-gamma) signaling pathway (AID 1159521; active = well fitted curve in the direction sought with a large enough effect in the repeat runs; an effect the other way counts as inactive or inconclusive)
Procedure, shortened: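 Tet-on RORγ CHO cells carrying a ROR response element–luciferase reporter were pretreated with compounds for 2 h, then induced with 1 uM (final) doxycycline hyclate for 16 h at 37 C. Antagonism was read as decreased ONE-Glo luminescence.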

[13] = qHTS assay to identify small molecule agonists of the AP-1 signaling pathway - cell viability counter screen (AID 1159525); note: nearly all actives have a fitted effect of over 55% in size
Procedure, shortened: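 Same-well cytotoxicity counter screen of the Tox21 10K library in ME-180 cells. The readout is ATP-dependent luminescence after 5 h compound treatment. Data are normalised to DMSO and tetra n-octyl ammonium bromide controls.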

[14] = qHTS assay to identify small molecule agonists of the AP-1 signaling pathway (AID 1159526)
[15] = target: Retinoic acid receptor RXR-alpha (Homo sapiens) (UniProt P19793); experiment: qHTS assay to identify small molecule agonists of the RXR signaling pathway (AID 1159527); note: nearly all actives have a fitted effect of over 35% in size
Retinoic acid receptor RXR-alpha (Homo sapiens), sequence (P19793 whole entry, looked up): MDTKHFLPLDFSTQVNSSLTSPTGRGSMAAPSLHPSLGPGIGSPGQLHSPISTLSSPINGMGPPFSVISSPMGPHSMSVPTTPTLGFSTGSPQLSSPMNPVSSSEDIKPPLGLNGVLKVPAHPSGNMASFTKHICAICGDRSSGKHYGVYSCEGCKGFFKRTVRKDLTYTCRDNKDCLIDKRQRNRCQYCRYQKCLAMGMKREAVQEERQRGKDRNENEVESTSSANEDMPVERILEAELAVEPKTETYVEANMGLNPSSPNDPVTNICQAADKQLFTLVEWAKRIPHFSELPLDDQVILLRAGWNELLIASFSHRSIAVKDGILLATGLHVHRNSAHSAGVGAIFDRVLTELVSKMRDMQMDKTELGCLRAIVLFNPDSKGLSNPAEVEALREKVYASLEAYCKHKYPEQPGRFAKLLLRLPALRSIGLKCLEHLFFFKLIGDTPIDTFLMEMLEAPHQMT
Procedure, shortened: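 GeneBLAzer RXR-alpha-UAS-bla HEK 293T cells in medium with 2% charcoal-stripped FBS, pre-incubated 5 hr at 37 C, then exposed to compounds 16 hr. Beta-lactamase reporter read by FRET substrate, 2 hr room temperature, 460/530 nm emission.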

[16] = qHTS assay to identify small molecule antagonists of the peroxisome proliferator-activated receptor delta (PPARd) signaling pathway - cell viability counter screen (AID 743213; active = well fitted curve in the direction sought with a large enough effect in the repeat runs; an effect the other way counts as inactive or inconclusive; note: nearly all actives have a fitted effect of over 50% in size)
Procedure, shortened: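 Luminescence from CellTiter-Glo, added after the bla read and incubated 30 min at room temperature, gives viability of HEK293H PPARd-bla cells exposed to compounds for 17 h at 37 C with 300 nM L165041.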

[17] = target: Peroxisome proliferator-activated receptor delta (Homo sapiens) (UniProt Q03181); experiment: qHTS assay to identify small molecule antagonists of the peroxisome proliferator-activated receptor delta (PPARd) signaling pathway (AID 743215; active = well fitted inhibition curve with a large enough effect in the signal ratio in the repeat runs, not every such curve was filed as active; the % refers to the signal ratio;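 note: cells stimulated with agonist L165041 at 300 nM final during compound exposure; series mostly up to about 62 µM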)
Procedure, shortened: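 HEK293H GeneBLAzer PPARd UAS-bla reporter cells; cpd + L165041 300 nM final, 17 h 37 C; LiveBLAzer B/G FRET substrate 2 h RT; fluorescence intensity read-out. Antagonist mode.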

[18] = target: Vitamin D3 receptor (Homo sapiens) (UniProt P11473); experiment: qHTS assay to identify small molecule antagonists of the vitamin D receptor (VDR) signaling pathway (AID 743223; active = well fitted inhibition curve with a large enough effect in the signal ratio in the repeat runs, not every such curve was filed as active; the % refers to the signal ratio)
Procedure, shortened: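 VDR-bla cells were plated, incubated 4 h at 37C, then given compound and 1alpha,25-dihydroxyvitamin D3 (3 nM final). After 16 h at 37C, LiveBLAzer B/G FRET substrate was added for 2 h at room temperature and fluorescence read.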

[19] = target: Bile acid receptor (Homo sapiens) (UniProt Q96RI1); experiment: qHTS assay to identify small molecule antagonists of the farnesoid-X-receptor (FXR) signaling pathway (AID 743217; active = well fitted inhibition curve with a large enough effect in the signal ratio in the repeat runs, not every such curve was filed as active; the % refers to the signal ratio)
Bile acid receptor (Homo sapiens), sequence (Q96RI1 whole entry, looked up): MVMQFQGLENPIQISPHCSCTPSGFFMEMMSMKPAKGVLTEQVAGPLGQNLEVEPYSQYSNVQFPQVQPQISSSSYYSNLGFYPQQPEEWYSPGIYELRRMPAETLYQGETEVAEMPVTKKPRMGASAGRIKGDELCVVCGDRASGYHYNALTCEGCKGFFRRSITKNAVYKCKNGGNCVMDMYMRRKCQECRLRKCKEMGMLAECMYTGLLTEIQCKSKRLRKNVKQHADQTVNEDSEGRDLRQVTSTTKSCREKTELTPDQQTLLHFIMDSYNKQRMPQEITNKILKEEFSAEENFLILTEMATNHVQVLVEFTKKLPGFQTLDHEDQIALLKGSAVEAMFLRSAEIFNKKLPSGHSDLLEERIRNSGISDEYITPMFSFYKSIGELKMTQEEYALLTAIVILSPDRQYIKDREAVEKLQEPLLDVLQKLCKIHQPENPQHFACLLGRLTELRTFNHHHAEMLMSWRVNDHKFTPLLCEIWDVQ
Procedure, shortened: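 Read-out: beta-lactamase FRET fluorescence (LiveBLAzer B/G substrate, 2 h, room temperature) in GeneBLAzer FXR-UAS-bla HEK 293T cells. Compounds were co-dosed with 50 uM chenodeoxycholic acid (final) and incubated 16 h at 37 °C.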

[20] = target: Bile acid receptor (Homo sapiens) (UniProt Q96RI1); experiment: qHTS assay to identify small molecule agonists of the farnesoid-X-receptor (FXR) signaling pathway (AID 743220; active = well fitted activation curve with a large enough effect in the signal ratio in the repeat runs, not every such curve was filed as active; the % refers to the signal ratio)
Procedure, shortened: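 FXR-UAS-bla HEK 293T cells carrying a UAS-driven beta-lactamase reporter were plated for 5 h at 37C/5% CO2, then exposed to DMSO-dissolved Tox21 10K compounds for 16 h at 37C. A LiveBLAzer B/G FRET substrate was loaded for 2 h at room temperature before fluorescence reading.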

Measured: Potency

Clc1ccccc1
not listed: [16] | [17] | [18] | [19] | [20]
inactive: all other assays above

O=C(O)C(F)(F)C(F)(F)C(F)(F)C(F)(F)C(F)(F)F
not listed: [2] | [7] | [19] | [20]
inactive: all other assays above

CN1C(=O)CN=C(c2ccccc2)c2cc([N+](=O)[O-])ccc21
not listed: [5] | [18] | [19] | [20]
inactive: all other assays above

CCc1ccccc1N
not listed: [16] | [19] | [20]
inactive: all other assays above

OCCSSCCO
not listed: [18]
inactive: all other assays above

CCC[N+](CCC)(CCC)CCC
not listed: [4] | [5] | [18] | [19] | [20]
inactive: all other assays above

CC(CC(C(N)=O)(c1ccccc1)c1ccccc1)N(C)C (stereo not given)
not listed: [4] | [7] | [17] | [19] | [20]
inactive: all other assays above

C[C@]12CC[C@H]3[C@@H](CCC4=CC(=O)CC[C@@H]43)[C@@H]1CC[C@@H]2OC(=O)CCc1ccccc1
not listed: [17] | [19] | [20]
inactive: all other assays above

— PubChem BioAssay (Tox21)
